Results on 21 compounds are retold here after PubChem BioAssay (EPA / NIEHS).

By AC50 is commonly meant the midpoint of the concentration-response curve, whichever way the signal moves.

Assay [1] concerns the target rat Glutamate, AMPA Site (AMPA), Gria1 (gene 50592) (UniProt P19490). In words: NVS_LGIC_rAMPA: NovaScreen (NVS) Ligand-Gated Ion Channel Assay for rat Glutamate, AMPA Site (AMPA) (AID 2283324). In outline:
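Screening at 25 uM in duplicate preceded concentration series reaching 50 uM for qualifying compounds. Radioligand displacement on rat forebrain membranes, 1 h, filter-based scintillation readout; reduced binding relative to DMSO.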

Assay [2] has as its target human Constitutive Androstane Receptor (CAR), NR1I3 (gene 9970) (UniProt Q14994). Description: NVS_NR_hCAR_Agonist: NovaScreen (NVS) Nuclear Receptor Binding Assay for human Constitutive Androstane Receptor Agonism (CAR) (AID 2283328). In outline: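 Actives from a 25 uM duplicate screen were retested in singleton concentration series to 50 uM max. Biochemical TR-FRET assay on extracted CAR protein measured 1 h post-dose, with signal increase over DMSO control.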

The target of assay [3] is Small conductance calcium-activated potassium channel protein 1 (Rattus norvegicus) (UniProt P70606). Description: NVS_IC_rKCaCh: NovaScreen (NVS) Ion Channel Assay for rat Potassium Channel, Ca2+ Act., VI (KCaCh) (AID 2283336). In outline: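 Filter-based scintillation counting of radioligand bound to rat forebrain membrane preparations, measured 1 h after compound addition. Primary screen used 25 uM in duplicate, with concentration-response follow-up; signal decrease relative to DMSO marks activity.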

Assay [4] addresses rat Neonicotinoid receptor (NNR), Chrna7 (gene 25302) (UniProt Q05941). Description: NVS_LGIC_rNNR_BungSens: NovaScreen (NVS) Ligand-Gated Ion Channel Assay for rat Neonicotinoid receptor (NNR) (AID 2283315). In outline: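 Rat cortical membrane preparation incubated 2.5 h with tritiated or iodinated radioligand and test chemical. Bound radioactivity was filtered and counted by scintillation, and displacement was analysed against DMSO.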

In assay [5] the target is Sodium channel protein type 1 subunit alpha (Rattus norvegicus) (UniProt P04774). In words: NVS_IC_rNaCh_site2: NovaScreen (NVS) Ion Channel Assay for rat Sodium Channel, Site 2 (NaCh) (AID 2283322).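 Further: hit means loss of radioligand binding signal relative to DMSO so AC50 marks displacement.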 In outline:
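Initial duplicate single-point testing at 25 uM, followed by concentration-response runs for actives. Binding of radioligand to rat forebrain membranes quantified after 1 h via filter-based radiodetection.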

Assay [6] addresses Voltage-gated inwardly rectifying potassium channel KCNH2 (Homo sapiens) (UniProt Q12809). In words: NVS_IC_hKhERGCh: NovaScreen (NVS) Ion Channel Assay for human Potassium Channel ERG (KhERGCh) (AID 2283333). In outline:
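Membranes from CHO cells expressing human ERG; displacement of radioligand measured by filtration and scintillation after 0.75 h. Single-concentration duplicate screen at 25 uM, then concentration-response for actives; DMSO baseline.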

The target in assay [7] is rat Gamma-Aminobutyric Acid Type A Receptor, Non-Selective (GABAR-NonSelective), Gabra1 (gene 29705) (UniProt P62813). In words: NVS_LGIC_rGABAR_NonSelective: NovaScreen (NVS) Ligand-Gated Ion Channel Assay for rat Gamma-Aminobutyric Acid Type A Receptor, Non-Selective (GABAR-NonSelective) (AID 2283326). In outline:
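Compounds were first screened in duplicate at 25 uM, with actives run as singleton concentration series (max 50 uM). Binding of a radioligand to rat whole-brain GABA-A preparation was measured by filtration and scintillation counting after 1 h, DMSO baseline.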

Assay [8] concerns the target rat Thyrotropin Releasing Hormone Receptor (TRH), Trhr (gene 25570) (UniProt Q01717). In words: NVS_GPCR_rTRH: NovaScreen (NVS) G Protein-Coupled Receptor Assay for rat Thyrotropin Releasing Hormone Receptor (TRH) (AID 2283329).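 Further: hit means lower bound tracer signal versus DMSO baseline.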 In outline: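 Rat forebrain membrane prep, radioligand displacement, filter scintillation readout at 4 h. Single conc 25 uM, duplicate; actives retested as concentration series. DMSO = negative control/baseline.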

The target in assay [9] is Glutamate receptor ionotropic, kainate 1 (Rattus norvegicus) (UniProt P22756). Description: NVS_IC_rKAR: NovaScreen (NVS) Ion Channel Assay for rat Kainic Acid Receptors (KAR) (AID 2283334; active means hit-call score of the fitted dose curve at least 0.9, where 1 is the maximum; inactive means score below 0.9). In outline:
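Rat forebrain membrane preparation incubated 1 h with radioligand and test chemical; bound signal read by filtration and scintillation. Single-concentration screen at 25 uM, then concentration series to 50 uM maximum.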

Assay [10] concerns the target human Peripheral-type Benzodiazepine Receptor (PBR), TSPO (gene 706) (UniProt P30536). Description: NVS_MP_hPBR: NovaScreen (NVS) Membrane Protein Assay for human Peripheral-type Benzodiazepine Receptor (PBR) (AID 2283331).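 Further: hits reduce radioligand binding relative to DMSO baseline.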 In outline: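 Using human colon-derived membranes, this one-endpoint binding test reads radioligand loss by scintillation after 1 h. Screening started at 25 uM in duplicate, with positive and negative controls on every plate, and actives moved to dose series.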

The test system of assay [11] is NCBI gene 24521. In words: NVS_IC_rKATPCh: NovaScreen (NVS) Ion Channel Assay for rat Potassium Channel, ATP-Sensitive (KATPCh) (AID 2283319). In outline:
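Primary duplicate screen at 25 uM, then singleton concentration series to 50 uM maximum, in a rat cortex membrane radioligand displacement assay. Binding measured by filtration and scintillation 2 h post-dose; DMSO baseline.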

Assay [12] addresses rat Somatostatin Receptor (SST), Sstr1 (gene 25033) (UniProt P28646). In words: NVS_GPCR_rSST: NovaScreen (NVS) G Protein-Coupled Receptor Assay for rat Somatostatin Receptor (SST) (AID 2283314). In outline:
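Single-concentration duplicate screen (25 uM), then concentration-response up to 50 uM for chemicals passing a threshold such as 30% inhibition. Membranes came from rat forebrain. Binding was measured 1 h post-dose by filter radiodetection and scintillation, relative to DMSO.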

Assay [13] deals with rat Vasopressin 1 Receptor (V1), Avpr1a (gene 25107) (UniProt P30560). Description: NVS_GPCR_rV1: NovaScreen (NVS) G Protein-Coupled Receptor Assay for rat Vasopressin 1 Receptor (V1) (AID 2283316). In outline:
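Concentration-response up to 50 uM for chemicals passing a threshold such as 30% inhibition in an initial duplicate 25 uM screen. Displacement of radioligand from rat liver membranes measured after 1.5 h by filtration and scintillation.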

Assay [14] addresses rat Glutamate, NMDA Agonist Site (GluNMDA), Grin1 (gene 24408) (UniProt P35439). In words: NVS_LGIC_rGluNMDA_Agonist: NovaScreen (NVS) Ligand-Gated Ion Channel Assay for rat Glutamate, NMDA Agonist Site (GluNMDA) (AID 2283327). In outline:
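Radioligand displacement at the agonist site on rat forebrain membrane preparations, read by filter scintillation after 1 h. Chemicals were first run at 25 uM in duplicate; those passing threshold were titrated to a 50 uM maximum.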

Assay [15] concerns the target human Serotonin, 5-Hydroxytryptamine Receptor 3 (5HT3), HTR3A (gene 3359) (UniProt P46098). In words: NVS_LGIC_h5HT3: NovaScreen (NVS) Ligand-Gated Ion Channel Assay for human Serotonin, 5-Hydroxytryptamine Receptor 3 (5HT3) (AID 2283325). In outline: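 Initially tested at 25 uM in duplicate, then up to 50 uM in concentration-response for actives, compounds competed with a radioligand for HEK293-derived human 5-HT3 receptor. Bound counts were measured by filtration and scintillation at 1 h; loss of signal versus DMSO.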

The target of assay [16] is rat Opioid Receptor, Non-selective Binding, Oprm1 (gene 25601) (UniProt P33535). Description: NVS_GPCR_rOpiate_NonSelective: NovaScreen (NVS) G Protein-Coupled Receptor Assay for rat Opioid Receptor, Non-selective Binding (AID 2283318). In outline: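 Filter-based radioligand displacement using rat forebrain membrane preparations, measured 1.5 h post-dosing. Single-concentration duplicate screen at 25 uM, follow-up in concentration series; activity taken as signal loss relative to DMSO.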

Assay [17] can be described thus: NVS_IC_rCaDHPRCh_L: NovaScreen (NVS) Ion Channel Assay for rat Calcium Channel, Type L, Dihydropyridine Site (CaDHPRCh_L) (AID 2283320). In outline:
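Rat cortex membrane preparation; dihydropyridine-site radioligand displacement read 1 h post-dose by filtration and scintillation. Primary single-point screen 25 uM in duplicate, then concentration series to 50 uM maximum; DMSO as negative control.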

For assay [18], the target named is human Androgen Receptor (AR), AR (gene 367) (UniProt P10275). Description: NVS_NR_hAR: NovaScreen (NVS) Nuclear Receptor Binding Assay for human Androgen Receptor (AR) (AID 2283332). In outline:
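Actives from a duplicate 25 uM single-point screen went on to concentration series. Read-out after 20 h was scintillation counting of displaced radioligand in LnCAP extract, with DMSO as baseline.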

In assay [19] the target is bovine Gamma-Aminobutyric Acid Type A Receptor BDZ, alpha 5 site (GABARa5), GABRA5 (gene 523515) (UniProt Q08E50). Description: NVS_LGIC_bGABARa5: NovaScreen (NVS) Ligand-Gated Ion Channel Assay for bovine Gamma-Aminobutyric Acid Type A Receptor BDZ, alpha 5 site (GABARa5) (AID 2283323). In outline: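 Tested first in duplicate at a single 25 uM, with hits re-run in concentration series to a 50 uM maximum. Bovine hippocampal membranes; specific radioligand displacement measured by filter scintillation counting 1 hr post-dose.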

Inconclusive results are not listed. Active and inactive are the calls of the source. How the source made its calls, unless noted: active means hit-call score of the fitted dose curve at least 0.9, where 1 is the maximum; inconclusive means response in the unintended direction; inactive means score below 0.9.

Chain of human Serotonin, 5-Hydroxytryptamine Receptor 3 (5HT3), HTR3A (gene 3359) (P46098 whole entry, looked up): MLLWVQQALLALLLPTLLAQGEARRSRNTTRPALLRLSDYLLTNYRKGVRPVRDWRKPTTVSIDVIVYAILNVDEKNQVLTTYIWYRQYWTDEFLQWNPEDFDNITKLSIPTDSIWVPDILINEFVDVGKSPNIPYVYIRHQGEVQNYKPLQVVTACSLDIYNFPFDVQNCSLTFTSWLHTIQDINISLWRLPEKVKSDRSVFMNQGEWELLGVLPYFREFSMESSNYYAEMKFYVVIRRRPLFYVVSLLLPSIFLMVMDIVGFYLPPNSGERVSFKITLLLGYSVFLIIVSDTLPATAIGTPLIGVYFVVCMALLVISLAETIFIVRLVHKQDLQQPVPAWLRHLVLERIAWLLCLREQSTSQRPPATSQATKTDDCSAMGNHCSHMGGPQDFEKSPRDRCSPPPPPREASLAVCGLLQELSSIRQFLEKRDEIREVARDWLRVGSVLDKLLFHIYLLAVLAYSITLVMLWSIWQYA
Chain of human Constitutive Androstane Receptor (CAR), NR1I3 (gene 9970) (Q14994 whole entry, looked up): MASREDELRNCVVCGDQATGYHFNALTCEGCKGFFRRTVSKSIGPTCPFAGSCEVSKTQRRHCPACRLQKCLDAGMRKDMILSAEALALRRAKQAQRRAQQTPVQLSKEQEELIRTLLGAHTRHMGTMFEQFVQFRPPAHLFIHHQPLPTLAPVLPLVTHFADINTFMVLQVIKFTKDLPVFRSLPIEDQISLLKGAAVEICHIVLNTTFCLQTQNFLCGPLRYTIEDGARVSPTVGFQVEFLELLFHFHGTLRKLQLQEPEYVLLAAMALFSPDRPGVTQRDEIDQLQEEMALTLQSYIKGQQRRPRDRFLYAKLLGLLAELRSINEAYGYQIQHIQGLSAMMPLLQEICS
Chain of rat Gamma-Aminobutyric Acid Type A Receptor, Non-Selective (GABAR-NonSelective), Gabra1 (gene 29705) (P62813 whole entry, looked up): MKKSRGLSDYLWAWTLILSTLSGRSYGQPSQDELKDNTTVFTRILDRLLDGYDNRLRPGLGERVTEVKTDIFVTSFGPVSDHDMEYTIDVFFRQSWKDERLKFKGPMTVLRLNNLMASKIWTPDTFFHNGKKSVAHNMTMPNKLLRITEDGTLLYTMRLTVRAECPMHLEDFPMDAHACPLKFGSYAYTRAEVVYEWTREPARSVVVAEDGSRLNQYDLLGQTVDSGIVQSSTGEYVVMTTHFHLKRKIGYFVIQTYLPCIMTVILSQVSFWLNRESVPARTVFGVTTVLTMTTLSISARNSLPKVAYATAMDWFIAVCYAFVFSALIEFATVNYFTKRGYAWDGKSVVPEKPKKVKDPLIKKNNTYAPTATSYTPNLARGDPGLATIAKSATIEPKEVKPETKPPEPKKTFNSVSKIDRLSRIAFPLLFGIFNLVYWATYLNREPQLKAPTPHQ
Chain of rat Glutamate, AMPA Site (AMPA), Gria1 (gene 50592) (P19490 whole entry, looked up): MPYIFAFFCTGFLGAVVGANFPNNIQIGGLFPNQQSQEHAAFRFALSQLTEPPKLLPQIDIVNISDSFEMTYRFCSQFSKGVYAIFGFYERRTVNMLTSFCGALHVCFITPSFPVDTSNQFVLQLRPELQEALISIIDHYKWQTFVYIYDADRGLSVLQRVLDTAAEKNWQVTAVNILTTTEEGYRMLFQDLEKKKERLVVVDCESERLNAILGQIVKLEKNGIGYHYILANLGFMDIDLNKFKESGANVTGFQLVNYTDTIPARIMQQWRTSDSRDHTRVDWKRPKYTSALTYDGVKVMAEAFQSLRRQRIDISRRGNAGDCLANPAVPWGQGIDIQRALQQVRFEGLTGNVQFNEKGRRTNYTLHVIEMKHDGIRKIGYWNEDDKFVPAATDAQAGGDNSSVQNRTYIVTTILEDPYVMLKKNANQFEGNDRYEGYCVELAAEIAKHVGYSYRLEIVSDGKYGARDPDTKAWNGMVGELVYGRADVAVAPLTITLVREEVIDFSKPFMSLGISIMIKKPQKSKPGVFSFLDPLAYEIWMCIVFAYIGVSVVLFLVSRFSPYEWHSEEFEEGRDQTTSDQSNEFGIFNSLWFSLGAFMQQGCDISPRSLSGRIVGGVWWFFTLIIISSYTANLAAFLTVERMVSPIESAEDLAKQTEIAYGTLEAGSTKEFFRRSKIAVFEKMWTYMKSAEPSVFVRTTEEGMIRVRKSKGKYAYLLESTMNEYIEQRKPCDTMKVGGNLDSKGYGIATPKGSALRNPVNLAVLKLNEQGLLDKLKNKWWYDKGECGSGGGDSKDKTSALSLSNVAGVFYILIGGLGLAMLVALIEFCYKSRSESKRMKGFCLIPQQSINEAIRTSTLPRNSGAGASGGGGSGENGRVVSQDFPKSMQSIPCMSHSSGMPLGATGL
Chain of Glutamate receptor ionotropic, kainate 1 (Rattus norvegicus) (P22756 whole entry, looked up): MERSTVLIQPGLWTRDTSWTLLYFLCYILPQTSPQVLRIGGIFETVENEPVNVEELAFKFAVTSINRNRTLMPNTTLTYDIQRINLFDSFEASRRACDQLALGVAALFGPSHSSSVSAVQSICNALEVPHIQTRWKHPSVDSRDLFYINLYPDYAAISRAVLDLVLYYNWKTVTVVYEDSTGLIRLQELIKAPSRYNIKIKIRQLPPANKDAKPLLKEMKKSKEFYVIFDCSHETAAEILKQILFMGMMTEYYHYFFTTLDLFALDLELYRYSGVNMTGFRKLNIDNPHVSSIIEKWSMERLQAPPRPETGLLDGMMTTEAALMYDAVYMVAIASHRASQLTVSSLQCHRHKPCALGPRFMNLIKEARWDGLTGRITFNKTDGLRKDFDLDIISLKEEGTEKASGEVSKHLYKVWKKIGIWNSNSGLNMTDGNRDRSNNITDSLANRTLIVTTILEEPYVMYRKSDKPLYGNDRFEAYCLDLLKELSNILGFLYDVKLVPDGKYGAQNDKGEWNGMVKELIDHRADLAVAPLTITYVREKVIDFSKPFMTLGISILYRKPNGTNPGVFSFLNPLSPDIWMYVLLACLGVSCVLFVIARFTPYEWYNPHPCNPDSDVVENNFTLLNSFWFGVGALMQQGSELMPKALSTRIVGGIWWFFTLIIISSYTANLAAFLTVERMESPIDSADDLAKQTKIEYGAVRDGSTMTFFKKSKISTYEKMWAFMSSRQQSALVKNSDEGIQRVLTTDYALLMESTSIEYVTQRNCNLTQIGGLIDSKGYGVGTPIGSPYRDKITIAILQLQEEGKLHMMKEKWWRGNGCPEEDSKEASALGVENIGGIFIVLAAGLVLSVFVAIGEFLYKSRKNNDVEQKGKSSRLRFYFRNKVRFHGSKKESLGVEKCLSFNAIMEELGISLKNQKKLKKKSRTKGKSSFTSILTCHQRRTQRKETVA
Chain of rat Neonicotinoid receptor (NNR), Chrna7 (gene 25302) (Q05941 whole entry, looked up): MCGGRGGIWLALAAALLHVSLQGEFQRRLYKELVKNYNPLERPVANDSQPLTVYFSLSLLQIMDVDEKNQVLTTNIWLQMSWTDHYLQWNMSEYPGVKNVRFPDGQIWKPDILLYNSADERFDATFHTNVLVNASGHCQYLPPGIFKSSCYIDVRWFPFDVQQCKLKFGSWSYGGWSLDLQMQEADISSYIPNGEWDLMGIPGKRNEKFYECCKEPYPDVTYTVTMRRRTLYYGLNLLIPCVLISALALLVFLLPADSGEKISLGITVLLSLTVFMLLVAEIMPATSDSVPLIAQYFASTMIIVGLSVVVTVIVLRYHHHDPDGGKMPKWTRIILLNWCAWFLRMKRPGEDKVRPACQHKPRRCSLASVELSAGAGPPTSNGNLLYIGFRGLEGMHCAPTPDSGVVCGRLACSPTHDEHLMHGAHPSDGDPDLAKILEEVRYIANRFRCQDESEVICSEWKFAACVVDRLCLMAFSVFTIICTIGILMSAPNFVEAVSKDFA
Chain of Voltage-gated inwardly rectifying potassium channel KCNH2 (Homo sapiens) (Q12809 whole entry, looked up): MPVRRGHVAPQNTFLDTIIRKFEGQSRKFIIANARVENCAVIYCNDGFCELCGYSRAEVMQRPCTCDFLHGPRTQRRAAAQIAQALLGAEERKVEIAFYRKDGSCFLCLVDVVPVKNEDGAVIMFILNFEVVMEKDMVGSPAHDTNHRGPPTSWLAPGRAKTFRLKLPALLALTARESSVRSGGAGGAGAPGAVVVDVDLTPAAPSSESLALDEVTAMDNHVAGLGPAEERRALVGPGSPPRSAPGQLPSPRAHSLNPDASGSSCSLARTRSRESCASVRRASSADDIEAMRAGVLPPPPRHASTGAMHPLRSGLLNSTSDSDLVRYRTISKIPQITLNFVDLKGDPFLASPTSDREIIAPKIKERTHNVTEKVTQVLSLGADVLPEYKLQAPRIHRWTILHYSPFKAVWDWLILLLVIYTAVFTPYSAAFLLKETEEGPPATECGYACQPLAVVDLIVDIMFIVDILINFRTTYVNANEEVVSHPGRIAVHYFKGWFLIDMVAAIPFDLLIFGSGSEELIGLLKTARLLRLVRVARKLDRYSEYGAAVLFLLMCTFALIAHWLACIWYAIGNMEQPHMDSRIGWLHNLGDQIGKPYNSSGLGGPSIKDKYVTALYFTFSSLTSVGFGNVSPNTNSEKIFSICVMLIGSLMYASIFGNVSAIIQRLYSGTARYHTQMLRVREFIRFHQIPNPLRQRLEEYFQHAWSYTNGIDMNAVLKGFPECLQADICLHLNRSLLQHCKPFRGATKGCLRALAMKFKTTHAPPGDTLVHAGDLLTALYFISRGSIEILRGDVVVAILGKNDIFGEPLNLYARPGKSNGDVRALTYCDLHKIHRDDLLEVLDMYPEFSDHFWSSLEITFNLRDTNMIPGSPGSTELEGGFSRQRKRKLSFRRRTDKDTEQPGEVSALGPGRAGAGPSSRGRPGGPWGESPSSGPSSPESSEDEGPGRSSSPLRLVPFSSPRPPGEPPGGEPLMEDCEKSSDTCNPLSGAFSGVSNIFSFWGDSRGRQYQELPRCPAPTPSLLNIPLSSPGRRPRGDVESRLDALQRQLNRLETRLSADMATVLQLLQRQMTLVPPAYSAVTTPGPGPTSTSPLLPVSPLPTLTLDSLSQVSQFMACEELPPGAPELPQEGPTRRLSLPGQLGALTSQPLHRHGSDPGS
Chain of human Peripheral-type Benzodiazepine Receptor (PBR), TSPO (gene 706) (P30536 whole entry, looked up): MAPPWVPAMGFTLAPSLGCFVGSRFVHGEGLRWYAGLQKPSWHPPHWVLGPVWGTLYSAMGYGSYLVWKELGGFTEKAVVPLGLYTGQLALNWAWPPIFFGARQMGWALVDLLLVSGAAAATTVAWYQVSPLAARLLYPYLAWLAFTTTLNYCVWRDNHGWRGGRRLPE

As for `COCc1nnc(-c2ccc[n+]([O-])c2)n1-c1c(Cl)c(Cl)cc2[nH]c(=O)c(=O)[nH]c12`, the AC50 in assay [1] is 12.6 µM (active).

With `Cc1nc(-c2ccccn2)ncc1C(=O)Nn1cc(C)c2cc(F)ccc21`, the outcome in assay [2] and in [3] was inactive.

For the compound `COc1cc(C(C)C)c2c(c1)S(=O)(=O)N(COc1cc(=O)n3cccc(OCCN4CCCCC4)c3n1)C2=O`, the call in assay [4] and in assay [2] was inactive. Also, the AC50 in assay [5] is 4.01 µM (active).

Turning to `CCCCN1C(=O)[C@@H]([C@H](O)C2CCCCC2)NC(=O)C12CCN(Cc1ccc(Oc3ccc(C(=O)O)cc3)cc1)CC2`, in assay [6], the outcome was inactive.

Take `OC(CCl)CCl`: in assay [7], the half-maximal activity concentration (AC50) was 4.96 µM (active).

As to `OCC(CO)(CO)CO`, the outcome in assay [8] was inactive.

On to `O=S(=O)(O)c1ccc(N=Nc2c(O)ccc3cc(S(=O)(=O)O)ccc23)cc1`, for which the half-maximal activity concentration (AC50) in assay [6] was 12.3 µM (active). The compound was called inactive in assay [9].

In the case of `CCCC(CCC)C(=O)O`, the result in [7] was inactive.

In the case of `c1ccc2cc3ccccc3cc2c1`, the compound was classed as inactive in assay [10].

With `Cc1ccc(S(=O)(=O)NC(=O)NN2CCCCCC2)cc1`, the AC50 in [11] is 3.58 µM (active).

`O=C(O)[C@H](O)[C@@H](O)C(=O)O`: the outcome in assay [11] was inactive.

Take `CCCCCCCCCC`: the AC50 in assay [12] is 2.19 µM (active); in [13] it was 25 µM (active). In addition, the call in assay [4], in [5], in assay [1] and in assay [14] was inactive.

As for `c1ccc2c(c1)-c1cccc3c1c-2cc1ccccc13`, the compound was called inactive in assay [15].

For `COc1cc2c(c(OC)c1OC)-c1ccc(OC)c(=O)cc1[C@@H](NC(C)=O)CC2`, the compound was classed as inactive in assay [9].

Turning to `C=CCc1cc(S(=O)(=O)c2ccc(O)c(CC=C)c2)ccc1O`, the AC50 is 13.1 µM (active) in assay [16], 8.51 µM (active) in assay [17], 22.5 µM (active) in assay [5] and 6.16 µM (active) in assay [18]. In addition, the outcome in [9] was inactive.

As to `CCCCCCCCCCCCCCCCOS(=O)(=O)O`, the AC50 in [15] is 17.3 µM (active).

`OCCOCCOCCO`: the result in assay [1] and in [2] was inactive.

For the compound `C[C@@H](Oc1ccc(CNC(=O)c2cccnc2Oc2ccc3c(c2)OCO3)c(F)c1)C(=O)O`, in assay [10], the AC50 was 20.8 µM (active).

Turning to `CCCCCCCC1CCC(=O)O1` (configuration not stated), the outcome in [12] was inactive.

Regarding `CCOc1ccc2[nH]cc(C(=O)NCc3ccccc3)c(=O)c2n1`, the AC50 in assay [19] was 0.0253 µM (active). Moreover, the result in [7] was inactive.

As for `O=C1CN(N=Cc2ccc([N+](=O)[O-])o2)C(=O)N1`, the outcome in assay [1] and in [15] was inactive.
